In the supplement of paper PMC3334620:
Over roughly 33,000 sequences, “E-score (-0.5 to 0.5)” has its median near -0.054; the highest 2% begin near 0.35. Many of the other results were omitted from the sample, so the highest values are more common in it than they were.

biological target: T1, Stb5 (UniProt P38699); assay: PBM E-score (8-mer binding enrichment) (E-score (-0.5 to 0.5)); higher = stronger / more preferred TF binding; conditions: protein concentration: 200 nM; construct: GST-full length
T1 sequence: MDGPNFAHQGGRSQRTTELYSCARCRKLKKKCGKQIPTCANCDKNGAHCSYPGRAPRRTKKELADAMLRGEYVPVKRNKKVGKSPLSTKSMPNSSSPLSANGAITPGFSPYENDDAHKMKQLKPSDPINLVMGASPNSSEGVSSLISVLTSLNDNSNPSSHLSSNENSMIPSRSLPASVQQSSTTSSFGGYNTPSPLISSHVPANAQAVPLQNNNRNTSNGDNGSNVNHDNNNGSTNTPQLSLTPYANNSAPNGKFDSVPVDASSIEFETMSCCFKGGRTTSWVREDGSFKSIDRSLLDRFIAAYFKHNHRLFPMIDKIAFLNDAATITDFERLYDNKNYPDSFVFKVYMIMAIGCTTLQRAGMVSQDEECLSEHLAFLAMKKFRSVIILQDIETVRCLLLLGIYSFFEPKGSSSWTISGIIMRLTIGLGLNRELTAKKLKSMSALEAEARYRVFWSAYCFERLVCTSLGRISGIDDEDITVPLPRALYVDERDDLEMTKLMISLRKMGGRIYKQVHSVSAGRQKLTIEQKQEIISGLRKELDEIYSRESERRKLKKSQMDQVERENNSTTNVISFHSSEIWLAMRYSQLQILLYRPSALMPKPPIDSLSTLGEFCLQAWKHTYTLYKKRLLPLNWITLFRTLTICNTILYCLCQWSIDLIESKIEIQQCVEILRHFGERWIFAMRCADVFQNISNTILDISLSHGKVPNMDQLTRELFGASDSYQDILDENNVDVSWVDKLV
Procedure, shortened: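 Full-length yeast transcription factors or their DNA-binding domains, GST-tagged and expressed with PURExpress, were applied at about 100-200 nM to universal all-10-mer Agilent arrays. These arrays had been made double-stranded by primer extension on fresh or once-stripped slides. Detection used fluorescent anti-GST, normalisation used masliner, and E-scores for ungapped eight-base words pooled with reverse complements came from the Universal PBM Analysis Suite.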

| Sequence | PBM E-score |
| --- | --- |
| GGGATCTA | 0.0662 |
| AACCGCCT | 0.0427 |
| CCCTCCGA | 0.0129 |
| GACCGGCC | 0.29 |
| AAGCCCGC | 0.443 |
| AAACCAGG | -0.00613 |
| ATCCGCTA | 0.155 |
| CGCTCTAC | -0.0196 |
| CACTGCAA | -0.139 |
| TACGCCGA | 0.299 |
| GGACGGTA | 0.241 |
| CGGGTCTC | 0.151 |
| AAGCCGCG | 0.287 |
| AAAATATT | 0.114 |
| ACCGCGGC | 0.412 |
| CGGTCTCC | 0.195 |
| ATAAATCC | 0.382 |
| AGTTCGGA | 0.208 |
| TGCCTTAA | -0.192 |
| ACGCTTAG | -0.072 |
| ATCGGGGC | 0.356 |
| AATCCCGT | 0.419 |
| ATTGCCGA | 0.318 |
| CCTGTTTA | 0.0509 |
| GGGATATA | 0.272 |

| Sequence | PBM E-score |
| --- | --- |
| GATACCGC | 0.35 |
| CCTCCATC | -0.18 |
| CTCCGGTA | 0.316 |
| AGGCATCA | -0.202 |
| ATTAGCTG | -0.119 |
| CTACCGAA | 0.0544 |
| ACCTCCGT | 0.302 |
| CGCCTGTC | -0.0556 |
| ACCGACCA | 0.332 |
| CAGGTCCG | 0.237 |
| TGCCTCCA | -0.237 |
| CTTCCCTA | -0.161 |
| AGAATTCG | -0.146 |
| AGCCGCCC | 0.144 |
| ATCGGCGG | 0.363 |
| ACCAAAAG | -0.113 |
| GAGTGGGC | 0.0251 |
| GTACTCAA | -0.185 |
| AGGGTTAA | -0.179 |
| TCGGCCCA | 0.105 |
| GACTAGTC | -0.117 |
| GAGCGGGA | 0.249 |
| CCAAGTAG | -0.293 |
| AGGGAGAC | -0.0822 |
| CACCGGTA | 0.408 |

| Sequence | PBM E-score |
| --- | --- |
| ACGGGGAC | 0.241 |
| ACCCCGGC | 0.343 |
| GGGTGACA | 0.0889 |
| GACGGTGC | 0.392 |
| AAGTGCCG | 0.409 |
| CCAGTGAG | -0.17 |
| CTCGATGC | -0.2 |
| GTCGGTGA | 0.374 |
| AACACCGT | 0.472 |
| GGCCGATA | 0.266 |
| CGTGTACA | -0.00441 |
| AGTCGGAC | 0.398 |
| AAGAGTGA | -0.258 |
| AAGTCCCG | 0.385 |
| CAAAAGAG | -0.072 |
| CGGCTTCA | 0.259 |
| CAACACCC | -0.206 |
| ATGCCGCA | 0.25 |
| GCGCCTCC | -0.0611 |
| GACGGTGA | 0.325 |
| AGTGCCGA | 0.387 |
| AATGCCCG | 0.362 |
| ATACCGAT | 0.353 |
| AGGTCGGC | 0.293 |
| CCATCGGG | 0.262 |

| Sequence | PBM E-score |
| --- | --- |
| AGCGGGGG | 0.277 |
| CGTGCCGA | 0.212 |
| CGGTTGTA | 0.309 |
| AGAGTCCG | 0.378 |
| CCCCCGAC | 0.349 |
| AAGTCCTA | 0.0926 |
| CAACTCCG | 0.342 |
| CAATTTTA | -0.00732 |
| GGGGCCGA | 0.158 |
| CACCACCG | 0.21 |
| ACGGGAAG | -0.0191 |
| TATGTGAA | -0.344 |
| AGACCTTC | -0.109 |
| AGACTTGG | -0.17 |
| CGCAGAGC | -0.0211 |
| AATGCCGA | 0.419 |
| TATGCACA | -0.16 |
| GGTGTTAA | 0.447 |
| CATACTGC | -0.045 |
| CGGCAGTA | 0.4 |
| AGAGTGCT | -0.0924 |
| ACGGTACC | 0.283 |
| CTGACAGA | -0.0917 |
| CCCGCCGC | 0.347 |
| AATCCTAG | -0.0194 |

| Sequence | PBM E-score |
| --- | --- |
| AAGGACCG | 0.383 |
| TGGTTTAA | -0.231 |
| ACGGGCAT | 0.363 |
| AGGAGACA | -0.131 |
| GCCCCGAA | 0.198 |
| ACTCCGAA | 0.328 |
| CCCGAGCA | -0.166 |
| GGTCCGGA | 0.391 |
| AGGTCCAC | -0.0841 |
| CAAACACG | -0.114 |
| CCCTGTAA | -0.0001 |
| ACCCCGAT | 0.441 |
| AGCGGCTG | 0.0872 |
| CAGAATCC | -0.0711 |
| AGTGTTAC | -0.0686 |
| CGTACCGC | 0.302 |
| CTAAAAGC | 0.0851 |
| AGTCGGGA | 0.287 |
| AGAGAAGC | -0.27 |
| CCCGAGAC | 0.146 |
| CATACTGG | -0.062 |
| GAGATTGC | -0.0088 |
| GACCGCCA | 0.317 |
| AACCGATC | 0.106 |
| CCTCTATA | -0.232 |

| Sequence | PBM E-score |
| --- | --- |
| GATGATAA | 0.0422 |
| CCGAACTA | 0.177 |
| CTGCGTCA | -0.121 |
| AGCGGTAA | 0.34 |
| CACATCTG | -0.103 |
| CGGGAGTA | 0.417 |
| CATCTAGC | -0.12 |
| CAGACCGA | 0.174 |
| TGTACGAA | -0.0429 |
| AACCCTCC | -0.0222 |
| AGTCGGTA | 0.36 |
| ACTAGCCC | 0.15 |
| AGCGGATA | 0.286 |
| AAGGCGGA | 0.292 |
| AATGTGCA | -0.241 |
| GGAAAGCA | 0.024 |
| AGGCCACC | -0.188 |
| ATAATGCG | 0.0614 |
| CGGCCGAC | 0.205 |
| GCTCGGCA | 0.122 |
| CAGGCCGG | 0.11 |
| ACCTGACA | -0.145 |
| AGCCGCCG | 0.215 |
| AACCGGAG | 0.302 |
| CAGTCCGG | 0.189 |

| Sequence | PBM E-score |
| --- | --- |
| ACTGGGGG | -0.28 |
| ACCCTGTG | -0.19 |
| AATGGTTC | 0.00524 |
| CGTGTTAC | -0.0374 |
| CCGCATTA | 0.243 |
| TACCGCAA | 0.225 |
| TACCGCTA | 0.306 |
| CCTCCGCC | 0.223 |
| ACCGCCCG | 0.345 |
| CGGTCATA | 0.448 |
| CCCCGTGA | 0.146 |
| AACCGTTA | -0.101 |
| AACCGACG | 0.286 |
| ACCCGGGG | 0.185 |
| AGTGCCAG | -0.0267 |
| TGGCTTAA | -0.044 |
| ACCAGATC | -0.153 |
| CGCGTCTC | 0.0131 |
| AAAGGCCG | 0.446 |
| TCTTTCAA | -0.0737 |
| ACCCCGGT | 0.356 |
| CAGGCGAA | -0.257 |
